Of roughly 8,800 targets only a part is listed; those with a hit were picked by preference. About 0.5% of all pairs of compound and target were hits.
Columns and labels:
Experiment in all cases: log2 fold change, soluble protein after heating vs DMSO (PISA); higher = thermal stabilisation; K562 lysate, 10 uM; active = over 0.2 and 3.5 SD of the protein, either way, in both replicates (recomputed)
[1] = compound: CN1CC[C@H](c2c(O)cc(O)c3c(=O)cc(-c4ccccc4Cl)oc23)[C@H](O)C1 [alvocidib]
In short: (§1)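 A 30 min treatment with 10 μM compound was applied to crude K562 extract at 1 mg/mL protein in PBS pH 7.4 with 1 mM MgCl2. Heating for 3 min spanned 48°C-58°C, after which aliquots were pooled, adjusted to 0.5% NP-40 at 4°C and spun at 21,000xg for 90 min. TMTpro 16plex LC-MS/MS of the supernatant, with channel sums equalised, gave values recorded as log-two fold change in thermal stability against solvent controls, from duplicates.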

[2] = compound: CN1CCc2c(c3ccccc3n2Cc2ccc(C(=O)NO)cc2)C1 [Tubastatin A]
In short: as §1

[3] = compound: CNC(=O)C1=CC=CC=C1NC2=NC(=NC=C2Cl)NC3=C(C=C(C=C3)N4CCOCC4)OC
In short: as §1

[4] = compound: CNC(=O)c1ccc(Nc2ncc(C(F)(F)F)c(NCc3nccnc3N(C)S(C)(=O)=O)n2)cc1 [defactinib]
In short: as §1

[5] = compound: CNc1nc(-c2ccc3c(N)n[nH]c3c2)cc(N2C[C@@H](C(=O)NC3CCCCC3)CC[C@H]2C)n1
In short: as §1

[6] = compound: COC(=O)N[C@@H](C)CNc1nccc(-c2cn(C(C)C)nc2-c2cc(Cl)cc(NS(C)(=O)=O)c2F)n1 [encorafenib]
In short: as §1

[7] = compound: COC(=O)[C@H](CCSC)NC(=O)C1=C(C=C(C=C1)NC[C@H](CS)N)C2=CC=CC=C2
In short: as §1

[8] = compound: COc1cc(Nc2ncc3c(n2)-c2ccc(Cl)cc2C(c2c(F)cccc2OC)=NC3)ccc1C(=O)O [alisertib]
In short: as §1

[9] = compound: COc1cc2nc(-c3cc(F)ccc3O)nc(N[C@@H]3CNC[C@H]3C(C)(C)O)c2cc1OC
In short: as §1

[10] = compound: COc1cc2ncnc(Nc3ccc(F)c(Cl)c3)c2cc1OCCCN1CCOCC1 [gefitinib]
In short: as §1

Measured: log2 fold change

CEPT1 (UniProt Q9Y6K0)
inactive: [1] -0.012 | [2] 0.055 | [3] -0.024 | [4] 0 | [5] -0.051 | [6] 0.019 | [7] -0.025 | [8] 0.054 | [9] -0.123 | [10] -0.036

CASC4 (UniProt Q6P4E1)
inactive: [1] -0.03 | [2] 0.054 | [3] 0.011 | [4] -0.064 | [5] -0.044 | [6] 0.128 | [7] -0.012 | [8] 0.035 | [9] -0.004 | [10] 0.086

CCNH (UniProt P51946)
UniProt P51946, sequence (P51946 whole entry, looked up): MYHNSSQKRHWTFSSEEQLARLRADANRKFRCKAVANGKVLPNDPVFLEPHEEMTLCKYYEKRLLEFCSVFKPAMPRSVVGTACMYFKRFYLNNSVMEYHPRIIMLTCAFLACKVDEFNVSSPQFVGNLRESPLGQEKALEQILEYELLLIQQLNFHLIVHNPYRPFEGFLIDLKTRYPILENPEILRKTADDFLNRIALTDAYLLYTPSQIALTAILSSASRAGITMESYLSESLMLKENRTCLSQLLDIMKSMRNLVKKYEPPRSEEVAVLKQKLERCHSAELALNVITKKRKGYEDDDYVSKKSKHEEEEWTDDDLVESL
inactive: [1] 0.006 | [2] 0.016 | [3] -0.015 | [4] 0.026 | [5] -0.018 | [6] 0.033 | [7] -0.047 | [8] -0.005 | [9] -0.007 | [10] 0.024

CARS isoform 3 (UniProt P49589)
active: [7] 0.213
inactive: [1] 0.006 | [2] -0.041 | [3] 0.001 | [4] -0.013 | [5] -0.01 | [6] -0.013 | [8] 0.003 | [9] -0.005 | [10] -0.019

CHD1L (UniProt Q86WJ1)
inactive: [1] 0.012 | [2] -0.16 | [3] -0.003 | [4] -0.001 | [5] -0.025 | [6] 0.013 | [7] 0.114 | [8] 0.018 | [9] -0.002 | [10] 0.006

CCDC51 (UniProt Q96ER9)
inactive: [1] 0.127 | [2] -0.037 | [3] -0.001 | [4] 0.008 | [5] 0.038 | [6] -0.008 | [7] -0.001 | [8] 0.016 | [9] -0.066 | [10] 0.022

CDC42BPA isoform 6 (UniProt Q5VT25)
inactive: [1] -0.099 | [2] -0.13 | [3] -0.015 | [4] -0.002 | [5] -0.065 | [6] 0.017 | [7] 0.093 | [8] -0.005 | [9] -0.019 | [10] -0.004

ATP9B (UniProt O43861)
inactive: [1] -0.076 | [2] 0.048 | [3] 0.044 | [4] -0.117 | [5] -0.018 | [6] 0.068 | [7] 0.012 | [8] -0.081 | [9] 0.16 | [10] -0.015

CARNMT1 (UniProt Q8N4J0)
inactive: [1] -0.167 | [2] 0.045 | [3] -0.021 | [4] -0.03 | [5] -0.021 | [6] 0.051 | [7] 0.015 | [8] -0.022 | [9] 0.026 | [10] 0.009

CEBPZOS (UniProt A8MTT3)
UniProt A8MTT3, sequence (A8MTT3 whole entry, looked up): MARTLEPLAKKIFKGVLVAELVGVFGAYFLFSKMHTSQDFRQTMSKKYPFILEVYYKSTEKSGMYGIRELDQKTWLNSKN
inactive: [1] -0.063 | [2] -0.124 | [3] 0.015 | [4] 0.075 | [5] -0.055 | [6] 0.064 | [7] 0.046 | [8] -0.064 | [9] -0.099 | [10] 0.006

CDC16 (UniProt Q13042)
inactive: [1] 0.012 | [2] -0.1 | [3] 0.002 | [4] -0.024 | [5] -0.097 | [6] 0.032 | [7] -0.133 | [8] -0.008 | [9] -0.037 | [10] 0.017

CCNB2 (UniProt O95067)
UniProt O95067, sequence (O95067 whole entry, looked up): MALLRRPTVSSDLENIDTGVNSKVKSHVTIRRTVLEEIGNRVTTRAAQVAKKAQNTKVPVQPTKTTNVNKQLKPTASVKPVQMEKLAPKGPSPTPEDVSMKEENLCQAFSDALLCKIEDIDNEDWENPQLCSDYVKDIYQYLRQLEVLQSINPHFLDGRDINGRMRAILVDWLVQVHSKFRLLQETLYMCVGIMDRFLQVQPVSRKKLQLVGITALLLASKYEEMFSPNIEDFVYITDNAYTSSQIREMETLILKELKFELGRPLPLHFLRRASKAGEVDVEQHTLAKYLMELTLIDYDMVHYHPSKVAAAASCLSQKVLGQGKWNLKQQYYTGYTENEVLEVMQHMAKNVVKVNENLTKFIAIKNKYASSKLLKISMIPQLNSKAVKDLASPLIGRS
inactive: [1] 0.046 | [2] 0.027 | [3] 0.028 | [4] -0.044 | [5] 0 | [6] 0.039 | [7] 0.032 | [8] -0.076 | [9] 0.031 | [10] 0.084

CCT6A (UniProt P40227)
UniProt P40227, sequence (P40227 whole entry, looked up): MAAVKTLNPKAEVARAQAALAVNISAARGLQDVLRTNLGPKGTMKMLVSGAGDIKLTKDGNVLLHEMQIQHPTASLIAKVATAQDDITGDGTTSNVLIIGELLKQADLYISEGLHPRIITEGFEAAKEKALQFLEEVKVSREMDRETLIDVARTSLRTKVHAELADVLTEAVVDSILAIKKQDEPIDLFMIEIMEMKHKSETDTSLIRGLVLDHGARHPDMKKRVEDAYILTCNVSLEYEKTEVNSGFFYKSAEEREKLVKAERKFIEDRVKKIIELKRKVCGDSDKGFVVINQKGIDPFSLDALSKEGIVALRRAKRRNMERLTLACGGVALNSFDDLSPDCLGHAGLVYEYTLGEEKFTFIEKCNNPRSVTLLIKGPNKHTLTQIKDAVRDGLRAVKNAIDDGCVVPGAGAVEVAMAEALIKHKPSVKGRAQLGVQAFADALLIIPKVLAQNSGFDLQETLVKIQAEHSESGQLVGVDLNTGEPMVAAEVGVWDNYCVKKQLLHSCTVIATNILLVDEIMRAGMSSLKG
inactive: [1] 0.027 | [2] 0.025 | [3] 0.006 | [4] -0.018 | [5] -0.001 | [6] -0.015 | [7] -0.024 | [8] 0.012 | [9] -0.003 | [10] -0.021

ATP13A1 (UniProt Q9HD20)
inactive: [1] 0.051 | [2] 0.036 | [3] -0.012 | [4] 0.028 | [5] -0.002 | [6] -0.008 | [7] -0.067 | [8] 0.055 | [9] 0.03 | [10] 0.011

CD63 (UniProt P08962)
UniProt P08962, sequence (P08962 whole entry, looked up): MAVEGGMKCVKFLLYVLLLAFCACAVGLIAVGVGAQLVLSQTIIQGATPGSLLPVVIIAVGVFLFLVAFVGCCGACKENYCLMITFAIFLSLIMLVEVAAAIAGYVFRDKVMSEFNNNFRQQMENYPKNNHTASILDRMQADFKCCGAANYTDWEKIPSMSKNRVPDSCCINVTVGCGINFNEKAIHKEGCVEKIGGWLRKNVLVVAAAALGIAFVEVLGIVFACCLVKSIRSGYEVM
inactive: [1] -0.184 | [2] 0.023 | [3] -0.013 | [4] 0.089 | [5] -0.101 | [6] 0.046 | [7] -0.055 | [8] 0.01 | [9] -0.02 | [10] -0.023

ATE1 isoform 2 (UniProt O95260)
UniProt O95260, sequence (O95260 whole entry, looked up): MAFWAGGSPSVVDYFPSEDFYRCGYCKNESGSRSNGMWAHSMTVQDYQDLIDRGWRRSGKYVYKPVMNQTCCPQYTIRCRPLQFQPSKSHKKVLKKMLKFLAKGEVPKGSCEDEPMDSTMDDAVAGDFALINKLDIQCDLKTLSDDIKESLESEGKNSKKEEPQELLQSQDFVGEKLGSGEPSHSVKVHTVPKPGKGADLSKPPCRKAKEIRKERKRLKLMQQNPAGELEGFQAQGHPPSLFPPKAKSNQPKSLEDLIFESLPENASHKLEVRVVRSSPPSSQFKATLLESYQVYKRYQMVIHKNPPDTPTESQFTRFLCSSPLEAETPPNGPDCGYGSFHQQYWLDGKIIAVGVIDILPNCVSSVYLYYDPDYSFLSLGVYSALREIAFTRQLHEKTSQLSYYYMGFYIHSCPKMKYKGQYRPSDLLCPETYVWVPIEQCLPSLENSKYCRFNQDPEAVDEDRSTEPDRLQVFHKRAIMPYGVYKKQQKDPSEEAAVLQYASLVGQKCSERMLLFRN
inactive: [1] -0.116 | [2] -0.008 | [3] 0.036 | [4] 0 | [5] 0.038 | [6] -0.013 | [7] 0.109 | [8] 0.021 | [9] 0.004 | [10] -0.038

CDC45 isoform 3 (UniProt O75419)
UniProt O75419, sequence (O75419 whole entry, looked up): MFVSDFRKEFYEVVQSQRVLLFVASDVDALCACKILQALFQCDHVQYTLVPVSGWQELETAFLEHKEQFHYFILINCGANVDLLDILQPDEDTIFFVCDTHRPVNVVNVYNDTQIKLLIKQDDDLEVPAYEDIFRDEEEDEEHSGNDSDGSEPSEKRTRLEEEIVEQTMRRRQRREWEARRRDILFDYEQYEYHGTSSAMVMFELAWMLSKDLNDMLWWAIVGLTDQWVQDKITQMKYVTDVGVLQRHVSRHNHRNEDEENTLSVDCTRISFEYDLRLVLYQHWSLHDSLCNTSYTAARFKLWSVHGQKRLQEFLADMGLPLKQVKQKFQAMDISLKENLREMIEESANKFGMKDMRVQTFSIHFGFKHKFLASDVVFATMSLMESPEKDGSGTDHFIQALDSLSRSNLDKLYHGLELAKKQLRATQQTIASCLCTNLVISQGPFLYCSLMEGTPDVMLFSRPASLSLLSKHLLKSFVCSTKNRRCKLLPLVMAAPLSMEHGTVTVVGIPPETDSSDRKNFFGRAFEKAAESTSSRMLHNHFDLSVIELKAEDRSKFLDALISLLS
inactive: [1] 0.031 | [2] -0.138 | [3] 0.031 | [4] 0.028 | [5] -0.017 | [6] 0.001 | [7] 0.019 | [8] 0.023 | [9] 0.009 | [10] -0.034

CHD4 isoform 2 (UniProt Q14839)
inactive: [1] -0.004 | [2] -0.069 | [3] -0.014 | [4] 0.007 | [5] 0.017 | [6] 0.013 | [7] 0.087 | [8] 0.016 | [9] -0.007 | [10] -0.014

CDKN1C (UniProt P49918)
UniProt P49918, sequence (P49918 whole entry, looked up): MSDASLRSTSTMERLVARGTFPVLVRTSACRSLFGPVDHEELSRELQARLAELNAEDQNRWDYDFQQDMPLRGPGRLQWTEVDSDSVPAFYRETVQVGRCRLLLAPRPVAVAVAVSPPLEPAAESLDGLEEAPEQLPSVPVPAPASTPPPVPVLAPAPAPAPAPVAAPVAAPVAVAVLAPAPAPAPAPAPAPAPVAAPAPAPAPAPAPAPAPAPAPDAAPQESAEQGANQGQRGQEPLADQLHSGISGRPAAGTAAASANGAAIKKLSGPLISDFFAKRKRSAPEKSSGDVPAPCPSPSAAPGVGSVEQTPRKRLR
inactive: [1] -0.035 | [2] -0.056 | [3] 0.025 | [4] -0.186 | [5] -0.067 | [6] -0.037 | [7] -0.019 | [8] -0.082 | [9] 0.046 | [10] -0.136

BTK isoform 2 (UniProt Q06187)
inactive: [1] -0.037 | [2] -0.113 | [4] 0.017 | [5] -0.039 | [6] -0.033 | [7] 0.051 | [8] -0.012 | [9] -0.029 | [10] -0.046
active: [3] 0.307

BPHL (UniProt Q86WA6)
UniProt Q86WA6, sequence (Q86WA6 whole entry, looked up): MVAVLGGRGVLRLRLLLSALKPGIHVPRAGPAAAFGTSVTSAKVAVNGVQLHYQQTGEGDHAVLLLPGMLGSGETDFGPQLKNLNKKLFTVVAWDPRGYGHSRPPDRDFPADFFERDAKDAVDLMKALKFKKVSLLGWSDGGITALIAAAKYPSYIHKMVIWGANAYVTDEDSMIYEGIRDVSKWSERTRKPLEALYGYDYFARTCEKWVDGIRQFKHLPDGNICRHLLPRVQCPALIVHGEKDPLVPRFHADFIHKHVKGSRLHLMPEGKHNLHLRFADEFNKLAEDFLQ
inactive: [1] 0.004 | [2] -0.006 | [3] -0.048 | [4] 0.036 | [5] -0.137 | [6] -0.002 | [7] 0.004 | [8] 0.085 | [9] -0.028 | [10] 0.009

CARHSP1 (UniProt Q9Y2V2)
inactive: [1] 0.031 | [2] 0.065 | [3] 0.009 | [4] -0.033 | [5] 0.078 | [6] -0.013 | [7] -0.055 | [8] -0.014 | [9] 0.01 | [10] -0.029

CASP6 (UniProt P55212)
inactive: [1] -0.011 | [2] -0.003 | [3] 0.067 | [4] 0.039 | [5] -0.046 | [6] -0.015 | [7] -0.026 | [8] 0.023 | [9] -0.029 | [10] 0.061

CAMK2G isoform 8 (UniProt Q13555)
inactive: [2] -0.098 | [3] 0.223 | [4] 0.006 | [5] 0.034 | [6] -0.199 | [7] -0.007 | [8] -0.013 | [9] 0.144 | [10] -0.013
active: [1] 0.334

C18orf25 isoform 2 (UniProt Q96B23)
UniProt Q96B23, sequence (Q96B23 whole entry, looked up): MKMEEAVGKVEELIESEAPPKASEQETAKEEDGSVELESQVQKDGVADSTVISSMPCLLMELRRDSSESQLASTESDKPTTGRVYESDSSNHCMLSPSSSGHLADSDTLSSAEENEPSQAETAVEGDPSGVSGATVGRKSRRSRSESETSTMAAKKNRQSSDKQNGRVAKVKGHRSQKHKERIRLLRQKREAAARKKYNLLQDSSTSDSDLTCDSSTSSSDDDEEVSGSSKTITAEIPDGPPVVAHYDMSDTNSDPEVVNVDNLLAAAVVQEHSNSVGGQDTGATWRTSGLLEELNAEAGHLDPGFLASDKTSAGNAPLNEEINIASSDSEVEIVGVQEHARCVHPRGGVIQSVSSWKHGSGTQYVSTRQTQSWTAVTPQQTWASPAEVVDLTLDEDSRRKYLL
inactive: [1] 0.1 | [2] 0.106 | [3] 0.1 | [4] 0.072 | [5] 0.043 | [6] 0.033 | [7] -0.084 | [8] 0.058 | [9] 0.031 | [10] 0.034

CHD5 (UniProt Q8TDI0)
inactive: [1] -0.005 | [2] -0.022 | [3] 0 | [4] -0.042 | [5] 0.037 | [6] 0.024 | [7] 0.033 | [8] -0.016 | [9] -0.009 | [10] -0.001

CDK5RAP3 isoform 4 (UniProt Q96JB5)
inactive: [1] -0.118 | [2] 0.038 | [3] -0.007 | [4] -0.021 | [5] 0.021 | [6] 0.007 | [7] 0.094 | [8] 0.006 | [9] 0.026 | [10] -0.024

CDK11B (UniProt P21127)
UniProt P21127, sequence (P21127 whole entry, looked up): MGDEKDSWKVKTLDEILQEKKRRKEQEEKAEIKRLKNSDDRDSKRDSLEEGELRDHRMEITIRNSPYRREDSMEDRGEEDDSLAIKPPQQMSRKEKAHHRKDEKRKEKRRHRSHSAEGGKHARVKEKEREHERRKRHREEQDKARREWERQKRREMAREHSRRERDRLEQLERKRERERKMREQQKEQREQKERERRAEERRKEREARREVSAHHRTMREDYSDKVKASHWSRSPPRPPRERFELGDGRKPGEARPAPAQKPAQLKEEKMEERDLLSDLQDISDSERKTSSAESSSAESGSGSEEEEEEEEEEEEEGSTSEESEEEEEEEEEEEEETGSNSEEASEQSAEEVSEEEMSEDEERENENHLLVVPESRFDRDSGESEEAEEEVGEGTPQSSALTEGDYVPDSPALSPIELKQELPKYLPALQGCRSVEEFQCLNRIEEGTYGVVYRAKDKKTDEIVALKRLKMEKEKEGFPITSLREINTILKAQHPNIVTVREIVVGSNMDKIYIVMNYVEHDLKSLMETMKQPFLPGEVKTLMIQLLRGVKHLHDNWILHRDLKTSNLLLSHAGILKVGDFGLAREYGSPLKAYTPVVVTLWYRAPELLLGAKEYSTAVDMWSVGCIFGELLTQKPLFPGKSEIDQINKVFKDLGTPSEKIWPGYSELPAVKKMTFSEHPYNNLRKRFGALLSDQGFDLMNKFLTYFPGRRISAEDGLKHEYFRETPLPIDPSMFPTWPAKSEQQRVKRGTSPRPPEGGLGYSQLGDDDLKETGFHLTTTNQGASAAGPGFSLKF
inactive: [2] -0.081 | [3] 0.012 | [4] -0.013 | [5] 0.019 | [6] -0.012 | [7] 0.108 | [8] 0.012 | [9] -0.036 | [10] -0.016
active: [1] 0.273

CDKN1B (UniProt P46527)
inactive: [1] 0.057 | [2] 0.048 | [3] 0.035 | [4] 0.067 | [5] -0.045 | [6] 0.03 | [7] -0.043 | [9] 0.023

CDK8 (UniProt P49336)
UniProt P49336, sequence (P49336 whole entry, looked up): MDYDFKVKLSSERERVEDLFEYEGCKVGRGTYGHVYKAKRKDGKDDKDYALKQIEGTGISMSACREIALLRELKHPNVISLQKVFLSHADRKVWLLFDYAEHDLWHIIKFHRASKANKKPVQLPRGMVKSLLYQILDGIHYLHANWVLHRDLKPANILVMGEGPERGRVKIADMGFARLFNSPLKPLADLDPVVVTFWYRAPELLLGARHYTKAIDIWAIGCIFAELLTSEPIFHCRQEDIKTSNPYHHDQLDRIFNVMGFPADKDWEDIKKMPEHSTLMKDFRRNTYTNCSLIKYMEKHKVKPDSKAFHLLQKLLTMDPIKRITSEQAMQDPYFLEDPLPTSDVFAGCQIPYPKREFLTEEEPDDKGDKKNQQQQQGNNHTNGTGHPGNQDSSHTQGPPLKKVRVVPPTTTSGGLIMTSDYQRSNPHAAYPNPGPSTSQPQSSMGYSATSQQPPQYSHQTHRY
inactive: [2] -0.059 | [3] -0.065 | [4] -0.101 | [5] 0.083 | [8] -0.052 | [9] -0.047 | [10] 0.07
active: [1] 0.384

Source: the supplement of paper PMC10849652
